# About 410 targets per protein were measured; listed, in parts, are those with the strongest signals and a random draw of the rest.
# B1: PX14375C-bth-509-28-509 (Bacteroides thetaiotaomicron) (protein)
# chain: RSPQGQFTEDDNPNALVNGKIYNVYTMMRSFDITAGTPAIAIHYLRSEDSEKGSIPSDGSDVAEMYDDFLYTPTNGLLGSYWGKNYAIIYQCNDILDAIAEKETAGQTETEDIINKGEASFFRAYCYFNLVRAFGEVPLVTYKINDASEANIPKTTADKIYEQIDTDLKTAEESLPETWSTEYTGRLTWGAARSLHARTYMMRSDWDNMYKASTDVINKGLYNLKTPYNEIFTDDGENSGGSIFELQCTATAALPQSDVIGSQFCEVQGVRGAGQWDLGWGWHMATQLMADAYETGDPRKNATLLYFRKTDDEPITPENTNEPYGESPISPAMGAYFNKKAYTDPALRKEYTNKGFWVNIRLIRYSDVVLMAAEAANEKNIPGEAVDYLEMVRARARGTNTNILPKITTNDQGELREAIRHERRVELGLEPDRFYDLVRWGIASEVLHAAGKVNYQDKNALLPLPQSEIDKSKGVLVQNPDY
# Key:
# Test in all cases: glycan array binding signal (z-score within array); higher = stronger binding
# Details in all cases: glycan notation: IUPAC condensed, linker removed
# [1] = target: Gal(b1-4)GlcNAc(b1-3)Gal(b1-4)GlcNAc(b1-3)Gal(b1-4)GlcNAc(b1-2)Man(a1-3)[Gal(b1-4)GlcNAc(b1-3)Gal(b1-4)GlcNAc(b1-3)Gal(b1-4)GlcNAc(b1-2)Man(a1-6)]Man(b1-4)GlcNAc(b1-4)GlcNAc
# Method in brief: (§1)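 Glycan array data were curated from 3228 arrays in the Consortium for Functional Glycomics database and kept only where the protein sequence was available. Glycan names were converted to IUPAC-condensed notation, and columns mapping to the same glycan were averaged. The binding signal is a within-array Z-score, averaged across arrays of the same protein sequence at different concentrations or buffers and across linkers. Negative Z-scores can be read as non-binding.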
# [2] = target: Gal(b1-4)GlcNAc(b1-3)Gal(b1-4)GlcNAc(b1-3)Gal(b1-4)GlcNAc(b1-3)Gal(b1-4)GlcNAc(b1-2)Man(a1-3)[Gal(b1-4)GlcNAc(b1-3)Gal(b1-4)GlcNAc(b1-3)Gal(b1-4)GlcNAc(b1-3)Gal(b1-4)GlcNAc(b1-2)Man(a1-6)]Man(b1-4)GlcNAc(b1-4)GlcNAc
# Method in brief: as §1
# [3] = target: Gal(b1-4)GlcNAc(b1-3)Gal(b1-4)GlcNAc(b1-3)Gal(b1-4)GlcNAc(b1-3)Gal(b1-4)GlcNAc(b1-3)Gal(b1-4)GlcNAc(b1-2)Man(a1-3)[Gal(b1-4)GlcNAc(b1-3)Gal(b1-4)GlcNAc(b1-3)Gal(b1-4)GlcNAc(b1-3)Gal(b1-4)GlcNAc(b1-3)Gal(b1-4)GlcNAc(b1-2)Man(a1-6)]Man(b1-4)GlcNAc(b1-4)GlcNAc
# Method in brief: as §1
# Gal6P(b1-4)GlcNAc = target: Gal6P(b1-4)GlcNAc
# Method in brief: as §1
# [4] = target: GalNAc(b1-3)Gal(a1-4)Gal(b1-4)GlcNAc(b1-3)Gal(b1-4)Glc
# Method in brief: as §1
# [5] = target: GalNAc(b1-3)Gal(a1-6)Gal(b1-4)Glc
# Method in brief: as §1
# GalNAc(b1-3)GalNAc = target: GalNAc(b1-3)GalNAc
# Method in brief: as §1
# [6] = target: GalNAc3S(b1-4)[Fuc(a1-3)]GlcNAc
# Method in brief: as §1
# Glc(b1-6)Glc = target: Glc(b1-6)Glc
# Method in brief: as §1
# [7] = target: GlcNAc(a1-4)Gal(b1-3)GlcNAc
# Method in brief: as §1
# [8] = target: GlcNAc(a1-4)Gal(b1-4)GlcNAc(b1-3)Gal(b1-4)[Fuc(a1-3)]GlcNAc(b1-3)Gal(b1-4)[Fuc(a1-3)]GlcNAc
# Method in brief: as §1
# [9] = target: GlcNAc(b1-3)Gal(b1-4)GlcNAc(b1-3)Gal(b1-4)GlcNAc(b1-2)Man(a1-3)[GlcNAc(b1-3)Gal(b1-4)GlcNAc(b1-3)Gal(b1-4)GlcNAc(b1-2)Man(a1-6)]Man(b1-4)GlcNAc(b1-4)GlcNAc
# Method in brief: as §1
# [10] = target: GlcNAc(b1-3)Gal(b1-4)GlcNAc(b1-3)Gal(b1-4)GlcNAc(b1-3)Gal(b1-4)GlcNAc(b1-2)[GlcNAc(b1-3)Gal(b1-4)GlcNAc(b1-3)Gal(b1-4)GlcNAc(b1-3)Gal(b1-4)GlcNAc(b1-6)]Man(a1-6)[GlcNAc(b1-3)Gal(b1-4)GlcNAc(b1-3)Gal(b1-4)GlcNAc(b1-3)Gal(b1-4)GlcNAc(b1-2)Man(a1-3)]Man(b1-4)GlcNAc(b1-4)[Fuc(a1-6)]GlcNAc
# Method in brief: as §1
# [11] = target: GlcNAc(b1-3)Gal(b1-4)GlcNAc(b1-6)[Gal(b1-3)]GalNAc
# Method in brief: as §1
# [12] = target: GlcNAc(b1-4)GlcNAc(b1-4)GlcNAc(b1-4)GlcNAc(b1-4)GlcNAc
# Method in brief: as §1
# Kdn(a2-3)Gal(b1-3)GlcNAc = target: Kdn(a2-3)Gal(b1-3)GlcNAc
# Method in brief: as §1
# [13] = target: Man(a1-2)Man(a1-2)Man(a1-3)Man
# Method in brief: as §1
# [14] = target: Man(a1-2)Man(a1-3)[Man(a1-6)]Man(a1-6)[Man(a1-2)Man(a1-3)]Man(b1-4)GlcNAc(b1-4)GlcNAc
# Method in brief: as §1
# [15] = target: Man(a1-2)Man(a1-6)[Man(a1-3)]Man(a1-6)[Man(a1-2)Man(a1-2)Man(a1-3)]Man(b1-4)GlcNAc(b1-4)GlcNAc
# Method in brief: as §1
# [16] = target: Neu5Ac(a2-3)Gal(b1-3)GlcNAc(b1-2)Man
# Method in brief: as §1
# [17] = target: Neu5Ac(a2-3)Gal(b1-3)GlcNAc(b1-6)GalNAc
# Method in brief: as §1
# [18] = target: Neu5Ac(a2-3)Gal(b1-4)GlcNAc(b1-3)Gal(b1-4)GlcNAc(b1-3)Gal(b1-4)GlcNAc(b1-2)Man(a1-3)[Neu5Ac(a2-3)Gal(b1-4)GlcNAc(b1-3)Gal(b1-4)GlcNAc(b1-3)Gal(b1-4)GlcNAc(b1-2)Man(a1-6)]GalNAc
# Method in brief: as §1
# [19] = target: Neu5Ac(a2-3)Gal(b1-4)GlcNAc6S
# Method in brief: as §1
# [20] = target: Neu5Ac(a2-3)Gal(b1-4)[Fuc(a1-3)]GlcNAc(b1-3)GalNAc
# Method in brief: as §1
# Neu5Ac(a2-8)Neu5Ac = target: Neu5Ac(a2-8)Neu5Ac
# Method in brief: as §1
# [21] = target: Neu5Ac(a2-8)Neu5Gc(a2-3)Gal(b1-4)GlcNAc
# Method in brief: as §1
# Neu5Gc(a2-6)GalNAc = target: Neu5Gc(a2-6)GalNAc
# Method in brief: as §1
binder,measurement,setting,value
B1,glycan array binding signal (z-score),[1],0.774
same,glycan array binding signal (z-score),[2],0.053
same,glycan array binding signal (z-score),[3],3.46
same,glycan array binding signal (z-score),Gal6P(b1-4)GlcNAc,-0.343
same,glycan array binding signal (z-score),[4],0.244
same,glycan array binding signal (z-score),[5],-0.426
same,glycan array binding signal (z-score),GalNAc(b1-3)GalNAc,1.2
same,glycan array binding signal (z-score),[6],-0.31
same,glycan array binding signal (z-score),Glc(b1-6)Glc,-0.146
same,glycan array binding signal (z-score),[7],-0.442
same,glycan array binding signal (z-score),[8],-0.057
same,glycan array binding signal (z-score),[9],3.19
same,glycan array binding signal (z-score),[10],-0.11
same,glycan array binding signal (z-score),[11],-0.076
same,glycan array binding signal (z-score),[12],0.127
same,glycan array binding signal (z-score),Kdn(a2-3)Gal(b1-3)GlcNAc,0.209
same,glycan array binding signal (z-score),[13],-0.321
same,glycan array binding signal (z-score),[14],-0.274
same,glycan array binding signal (z-score),[15],-0.383
same,glycan array binding signal (z-score),[16],-0.329
same,glycan array binding signal (z-score),[17],3.9
same,glycan array binding signal (z-score),[18],5.44
same,glycan array binding signal (z-score),[19],-0.321
same,glycan array binding signal (z-score),[20],-0.014
same,glycan array binding signal (z-score),Neu5Ac(a2-8)Neu5Ac,4.99
same,glycan array binding signal (z-score),[21],5.56
same,glycan array binding signal (z-score),Neu5Gc(a2-6)GalNAc,-0.21
